Usually Inhibition stands for the change of the read-out against control, counted positive when it falls.

Measured potencies and affinities stand elsewhere.

The assay concerns Cryptococcus neoformans. Particulars: Concentration 32 ug.mL-1; ASSAY_TEST Inhibition of Fungal Growth; detection method Resazurin; Absorption (OD600-OD570); plate type 384well; NBS; CORNING #3640. On the technique in general: Resazurin is reduced to fluorescent resorufin, in cell work by metabolically active cells.
Consider `CC1CCc2c(sc3ncn4c(=O)n(CC(=O)Nc5ccc6c(c5)CCC6)nc4c23)C1` (centres undefined), for which the Inhibition was -27.54%.

Turning to `COc1ccc(NC(=O)Cn2nc3c(Oc4ccccc4)nccn3c2=O)cc1`, the Inhibition is reported as -6.99%.

As to `COc1cccc(-n2ccn3c(SCc4cccc(C(F)(F)F)c4)nnc3c2=O)c1`, the Inhibition is reported as -6.54%.

Turning to `COc1ccc(-c2cc3c4nnc(SCC(=O)Nc5ccc(C)cc5Cl)n4ccn3n2)cc1`, the Inhibition was -30.51%.

With `Cc1ccc(C)c(CSc2nnc3c(=O)n(-c4ccc(F)c(F)c4)ccn23)c1`, the Inhibition is on record as -4.36%.

For the molecule `CCCc1nnc2c(=O)n(CC(=O)Nc3ccc(C(C)=O)cc3)c3ccccc3n12`, the Inhibition is -9.17%.

`Cc1ccc(CN(c2cc(C)cc(C)c2)S(=O)(=O)c2cccn3c(C)nnc23)cc1`: the Inhibition is given as -12.99%.

As to `COc1ccc(NC(=O)Cn2nc3ccc(SC4CCCCC4)nn3c2=O)cc1OC`, the Inhibition is on record as -24.6%.

On to `COc1ccccc1N1CCN(C(=O)CSc2nc3ccccc3n3c(C(C)C)nnc23)CC1`, for which the Inhibition is -16.67%.

As for `CCc1cccc(NC(=O)Cn2nc3c(SCc4ccc(Cl)cc4)nccn3c2=O)c1`, the Inhibition is given as -20.82%.

In the case of `COc1ccc(OC)c(NC(=O)Cn2nc3c4cc(-c5ccc(C)c(C)c5)nn4ccn3c2=O)c1`, the Inhibition is -22.06%.

For `Cc1ccc(CN(c2ccccc2)S(=O)(=O)c2ccc3nncn3c2)cc1`, the Inhibition is recorded as -7.34%.

Regarding `O=C(Cn1nc2c(Oc3ccccc3)nccn2c1=O)Nc1ccc(F)cc1F`, the Inhibition was -7.74%.

Consider `CCCCOc1ccc(-c2cc3c4nnc(SCC(=O)Nc5ccc(Cl)cc5)n4ccn3n2)cc1`, for which the Inhibition is -15.55%.

Values taken from ChEMBL document CHEMBL4513146, “CO-ADD screening of Karazin Kharkiv National University (Ukraine) compounds”.
